# Source: PubChem BioAssay AID504329 (Southern Research Specialized Biocontainment Screening …, 2011)
# Among all 340,000 compounds or so, about 1,000 (0.29%) were called active. Rule as the data show it: inconclusive = inhibition above about 27% without an active follow-up result; inactive = below that. The list is a sample of the results. Results with a measured potency or affinity are listed apart.
# Experiment: NS1A inhibition, H1N1 influenza, cell based functional assay (AID 504329)
# Conditions: percent inhibition, at 12.5 µM, stronger effect = higher value
row,SMILES,inhibition
1,CC(C)(C)NC(=O)C12CC3CC(CC(Cl)(C3)C1)C2,1.34% (inactive)
2,O=C(COC(=O)c1ccc(Br)c(S(=O)(=O)N2CCOCC2)c1)NC1CC1,-5.17% (inactive)
3,CCOC(=O)c1cc(S(=O)(=O)NC2CCC(C)CC2)cn1C (stereo unspecified),-6.39% (inactive)
4,CCCOc1ccc(NC(=O)C(=O)NCCCn2ccnc2)cc1,-6.26% (inactive)
5,Cc1cccc(Oc2cnn(C(C)(C)C)c(=O)c2Cl)c1,-1.49% (inactive)
6,CCOC(=O)c1c(C)oc2c1C(=O)c1ccccc1C2=O,15.3% (inactive)
7,O=C1c2ccccc2-c2c1cccc2C(=O)N1CCN(C(=O)c2ccco2)CC1,0.55% (inactive)
8,CCOC(=O)c1c(C)nc2c(c1-c1ccccc1)C(=O)c1ccccc1-2,-17.6% (inactive)
9,CCOC(=O)N1CCN(c2cc(NCCO)c([N+](=O)[O-])c3nonc23)CC1,-0.42% (inactive)
10,O=C(O)CCCNc1cc(N2CCN(C(=O)c3ccco3)CC2)c2noc3c2c1C(=O)c1ccccc1-3,25.1% (inactive)
11,CN1CCN(c2ccc(Cl)cc2NC(=O)CC2OC(=O)c3ccccc32)CC1 (stereo unspecified),-6.08% (inactive)
12,CC(=O)OCCNc1cc(Sc2nc3ccccc3[nH]2)c2nonc2c1[N+](=O)[O-],-9.31% (inactive)
13,CCOC(=O)N1CCN(c2ccccc2O)CC1,-11.3% (inactive)
14,CCOC(=O)CC(=O)CSc1nc(C)nc2c1oc1ccccc12,2.82% (inactive)
15,O=C(NCCCN1CCOCC1)C(=O)NCC1OCCCN1S(=O)(=O)c1cc(F)ccc1F (stereo unspecified),-1.53% (inactive)
16,COC(=O)c1cc(C)sc1NC(=S)N1CCN(CCc2ccccc2)CC1,4.17% (inactive)
17,CCN1CCN(c2ccc(NC(=O)c3ccc4c(c3)OCCO4)cc2C)CC1,-4.06% (inactive)
18,COc1cccc(CCc2nc3ccccc3c(=O)n2N)c1,-4.28% (inactive)
19,COc1ccc(S(=O)(=O)n2nc(-c3ccc(Cl)cc3)cc2N)cc1,2.77% (inactive)
20,CCN(CC(=O)Nc1c(F)cccc1F)C(=O)c1cc([N+](=O)[O-])ccc1N1CCOCC1,-7.79% (inactive)
21,Cc1cc(C)nc(NS(=O)(=O)c2ccc(NC(=S)NC(=O)C3CCCC3)cc2)n1,-7.03% (inactive)
22,COC(=O)c1ccccc1NC(=O)N1CCN(c2ccc(OC)cc2)CC1,12% (inactive)
23,COc1cc(-c2cc(C(=O)OCC(=O)NC3CC3)c3ccccc3n2)cc(OC)c1OC,-4.4% (inactive)

row,SMILES,inhibition
1,COc1ccc(C(=O)Nc2cnn(Cc3c(F)cccc3Cl)c2)cc1OC,-4.35% (inactive)
2,O=C(N[C@H]1CP(=O)(Oc2ccccc2)O[C@H](COCc2ccccc2)[C@H]1O)C(Cl)(Cl)Cl (stereo partly specified),-20.9% (inactive)
3,CCOC(=O)c1cnc2ccc(C)cc2c1NCCN1CCOCC1,-11.3% (inactive)
4,CCOC(=O)c1ccc2ncc(C(=O)OCC)c(Nc3ccc(N4CCOCC4)cc3)c2c1,28.6% (inactive)
5,O=c1[nH]c(=S)[nH]cc1Oc1ccccc1,-0.47% (inactive)
6,CC(=O)N1c2ccc(S(=O)(=O)N3CCCC(C(=O)Nc4ccc(F)cc4)C3)cc2CC1C (stereo unspecified),1.22% (inactive)
7,CC1CCN(C2CCN(S(=O)(=O)c3ccc(F)cc3)CC2)CC1,-14.4% (inactive)
8,Cc1nn2c(=S)[nH]nc2[nH]c1=O,5.07% (inactive)
9,COc1ccccc1OCC(=O)Nn1c(=S)[nH]c2ncccc2c1=O,-1.5% (inactive)
10,CNCC(=O)Nc1c(C)n[nH]c1C,-3.79% (inactive)
11,Cc1n[nH]c(=S)n(/N=C/c2cccs2)c1=O,-10.9% (inactive)
12,COc1cc(C)ccc1OCC(=O)NC1CCCCCC1,-0.58% (inactive)
13,CCC(C)NC(=O)COCc1cc(-c2ccc3c(c2)OCO3)on1 (stereo unspecified),-7.2% (inactive)
14,COc1ccc(-c2sc3cc4c(cc3c2-c2ccc3c(c2)OCCO3)OCO4)cc1,-11.4% (inactive)
15,ClCC1CSC(=NC23CC4CC(CC(C4)C2)C3)O1 (stereo unspecified),-6.27% (inactive)
16,C1=CC2=NC34CCCCC3CC3=C(CCCC3)N4C2=CC1=NC1CCCCC1 (stereo unspecified),4.56% (inactive)
17,N#CC(C#N)=c1ccc2c(c1)N1C(c3ccccc3)=CC(c3ccccc3)C3CCCCC31N=2 (stereo unspecified),-4.24% (inactive)
18,C=CCN(c1ccccc1)S(=O)(=O)c1cccc(C(=O)NCC(c2ccc(OC)cc2)N2CCCCC2)c1 (stereo unspecified),3.3% (inactive)
19,CC(=O)Nc1ccc(C=NNc2ccc(S(=O)(=O)Nc3ccccc3C(=O)O)cc2[N+](=O)[O-])cc1,15.1% (inactive)
20,CSc1ccc(C=NNc2ccc(S(=O)(=O)Nc3ccccc3C(=O)O)cc2[N+](=O)[O-])cc1,3.57% (inactive)
21,Cc1ccc(NC(=S)NNc2ccc([N+](=O)[O-])cc2S(=O)(=O)Nc2ccccc2C(=O)O)cc1C,26.1% (inactive)
22,COc1cc(C=NNc2ccc(S(=O)(=O)Nc3ccccc3C(=O)O)cc2[N+](=O)[O-])ccc1O,14.4% (inactive)
23,COc1ccccc1NS(=O)(=O)c1ccc(N/N=C/c2c(C)nn(-c3ccccc3)c2N2CCCC2)c([N+](=O)[O-])c1,8.44% (inactive)

row,SMILES,inhibition
1,COc1ccc(C=NNc2ccc(S(=O)(=O)Nc3ccccc3C(=O)O)cc2[N+](=O)[O-])c(OC)c1,20.4% (inactive)
2,COC(=O)Nc1ccc(S(=O)(=O)N2CCC(C(=O)N3CCCCC3C)CC2)cc1 (stereo unspecified),-11.1% (inactive)
3,COc1ccccc1NS(=O)(=O)c1cc(C(=O)NCC(C)(C)N2CCOCC2)ccc1C,-2.2% (inactive)
4,CCOc1ccc(CN(CC)C(=O)Cc2c[nH]c3ccccc23)cc1OC,-0.83% (inactive)
5,O=C(O)[C@H](Cc1ccccc1)N1C(=O)c2ccncc2C1=O,-6.13% (inactive)
6,CC(=O)c1c(C)[nH]c(C(=O)OCC(=O)NCc2ccc3c(c2)OCO3)c1C,-0.39% (inactive)
7,NC1=NC(=O)C(CC(=O)NCc2ccccc2)S1 (stereo unspecified),2.63% (inactive)
8,O=C(O)CNC(=O)CC1S/C(=N/N=C2/NC(=O)CS2)NC1=O (stereo unspecified),16.4% (inactive)
9,CCN=C1SC(CC(=O)NC(N)=O)C(=O)N1CC (stereo unspecified),0.98% (inactive)
10,NC(=O)NC(=O)CC1S/C(=N/N=C2/NC(=O)CS2)NC1=O (stereo unspecified),5.04% (inactive)
11,CCN(CC)CCOc1ccccc1C(C)=O,-6.91% (inactive)
12,COc1ccc(CNC(=O)C(C)Sc2ccc(S(=O)(=O)N3CCOCC3)cn2)cc1 (stereo unspecified),-8.84% (inactive)
13,CN(C)C(=O)C(OC(=O)c1ccc2c(c1)CCCC2)c1ccccc1 (stereo unspecified),-4.12% (inactive)
14,Nc1cc([N+](=O)[O-])ccc1OCc1ccccc1,-17.4% (inactive)
15,CC(=O)Nc1ccc(OCc2ccccc2)cc1[N+](=O)[O-],-2.5% (inactive)
16,S=C(Nc1ccc(Cl)cc1)Nc1ccc2c(c1)OCCO2,-3.12% (inactive)
17,COc1ccc(OC)c(S(=O)(=O)Nc2c(C)cccc2C)c1,-4.66% (inactive)
18,CN(CC(=O)NCCc1ccc(F)cc1)Cc1ccccc1,0.42% (inactive)
19,O=C1C(Cl)=C(NCCc2ccccc2)C(=O)c2ccccc21,28.7% (inactive)
20,CC(=O)N(Cc1ccc(F)cc1)c1cccc(C)c1C,5.28% (inactive)
21,CCCNC1=C(N(C(C)=O)c2cccc(F)c2)C(=O)c2ccccc2C1=O,-1.3% (inactive)
22,O=C1C=C(Nc2ccc(Cl)cc2)CC(c2ccccc2)C1 (stereo unspecified),1.69% (inactive)
23,CC(C)CCN1C(Nc2ccccc2)=NC[C@@H]1Cc1ccccc1,-9.63% (inactive)

row,SMILES,inhibition
1,COC(=O)c1cc2ccccn2c2c(C(=O)OC)c(C(=O)OC)cc1-2,16.8% (inactive)
2,COC(=O)c1cc2c(-c3ccccc3)c(C)c3ccccn3c-2c1C(=O)OC,26.4% (inactive)
3,CC(=O)NC1c2ccccc2C(=O)N1Cc1ccccc1 (stereo unspecified),-3.85% (inactive)
4,O=[N+]([O-])c1ccc(/C=N/Nc2nc(NCc3ccccc3)nc(N3CCOCC3)n2)cc1,-9.38% (inactive)
5,O=[N+]([O-])c1cccc(/C=N/Nc2nc(NCc3ccccc3)nc(N3CCOCC3)n2)c1,0.07% (inactive)
6,COc1ccc(NC(=O)[C@H](CCS(C)(=O)=O)N2Cc3ccccc3C2=O)c(OC)c1,28.3% (inactive)
7,C[C@H](OC(=O)c1[nH]cnc1C(=O)N1CCN(C(=O)OC(C)(C)C)CC1)c1ccccc1,-7.71% (inactive)
8,CC1=NN(c2ccc(Cl)c(C(=O)O)c2)C(=O)/C1=C\c1ccc(-c2ccc(C(=O)O)cc2)o1,19.4% (inactive)
9,CC1=NN(c2ccc(C(=O)O)cc2)C(=O)/C1=C/c1ccc(-c2ccccc2F)o1,23.6% (inactive)
10,CC(=O)Nc1ccc(S(=O)(=O)N2CCC3(CC2)OCCO3)cc1,4.94% (inactive)
11,COC(=O)c1ccc2nc(C)c(C)nc2c1,-1.98% (inactive)
12,COC(=O)c1ccc(O)cc1,-1.72% (inactive)
13,COC(=O)c1ccc2c(c1)C(=O)/C(=C/c1ccc(O)cc1)O2,-8.68% (inactive)
14,COC(=O)c1ccc2c(c1)C(C)(C)C(/C=C/c1ccc(OC)c(OC)c1OC)=[N+]2C,4.08% (inactive)
15,CNC(=O)c1c(C)noc1C,-6.29% (inactive)
16,Clc1ccc(SCc2cc(Cl)nc(-c3ccccc3)n2)cc1,3.7% (inactive)
17,Clc1ccc(SCc2cc(N3CCOCC3)nc(-c3ccccn3)n2)cc1,-0.35% (inactive)
18,COc1ccccc1N/C=C(\C#N)c1nc2ccccc2[nH]1,10.7% (inactive)
19,COc1ccc(N/N=C(/N=Nc2nc(C)cc(=O)[nH]2)c2ccccc2)cc1,26.3% (inactive)
20,C/C(=N\Nc1ccc(C(=O)O)cc1)c1ccc(Br)cc1,-17.3% (inactive)
21,O=C(/C(=N\Nc1ccc(Br)cc1)Sc1nnnn1-c1ccccc1)c1ccccc1,4.24% (inactive)
22,Cc1cc(=O)[nH]c(N=N/C(=N/Nc2ccc(O)cc2)c2ccccc2)n1,13.6% (inactive)
